Screening results from PubChem BioAssay.
Rab9 prom act: activators of Rab9 promoter; Huh7 Rab9 promoter-luciferase reporter, luminescence, 24 h; Potency, µM (doses to about 9.22 µM), usual class: activators; AID 485297; actives 2.8% (n = 320,000); also: nearly all actives have a fitted effect of over 60% in size
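Huh7 reporter line, Rab9 promoter upstream of luciferase. Compound exposure 24 h at 37 °C in reduced-serum medium with 10% FBS. Read-out: luminescence.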
NPC1 prom act: activators of NPC1 promoter; AID 485313; Potency, µM (titrated, usually from 9.22 µM), most hits filed as activators; actives 2.4% (n = 320,000); Huh7 NPC1 promoter luciferase reporter, 24 h; also: nearly all actives have a fitted effect of over 60% in size
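Readout is luciferase luminescence, reflecting NPC1 promoter activation in stably transfected Huh7 cells after 24 h compound exposure at 37 °C in reduced-serum medium with 10% FBS.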
ELG1 genotoxic: inducers of genotoxicity in HEK293T ELG1-luciferase cells; HEK293T ELG1-luciferase reporter, luminescence, 16 h; Potency, µM (doses to about 46 µM), most hits filed as activators; actives 1.3% (n = 330,000); also: nearly all actives have a fitted effect of over 60% in size
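Reporter readout depends on ELG1 protein level, which increases with genetic stress. After 16 hr compound exposure at 37 °C, luciferase activity was quantified using ONE-Glo.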
FLuc counter: counter-screen for miR-21 project: firefly luciferase inhibitors or activators | purified FLuc, Km substrates, luminescence inhibition | Potency, µM (series often up to 57.5 µM), usual class: inhibitors | actives 6.9% (n = 360,000) | AID 588342; also: nearly all actives have a fitted effect of over 55% in size
Target sequence (P08659 whole entry, looked up): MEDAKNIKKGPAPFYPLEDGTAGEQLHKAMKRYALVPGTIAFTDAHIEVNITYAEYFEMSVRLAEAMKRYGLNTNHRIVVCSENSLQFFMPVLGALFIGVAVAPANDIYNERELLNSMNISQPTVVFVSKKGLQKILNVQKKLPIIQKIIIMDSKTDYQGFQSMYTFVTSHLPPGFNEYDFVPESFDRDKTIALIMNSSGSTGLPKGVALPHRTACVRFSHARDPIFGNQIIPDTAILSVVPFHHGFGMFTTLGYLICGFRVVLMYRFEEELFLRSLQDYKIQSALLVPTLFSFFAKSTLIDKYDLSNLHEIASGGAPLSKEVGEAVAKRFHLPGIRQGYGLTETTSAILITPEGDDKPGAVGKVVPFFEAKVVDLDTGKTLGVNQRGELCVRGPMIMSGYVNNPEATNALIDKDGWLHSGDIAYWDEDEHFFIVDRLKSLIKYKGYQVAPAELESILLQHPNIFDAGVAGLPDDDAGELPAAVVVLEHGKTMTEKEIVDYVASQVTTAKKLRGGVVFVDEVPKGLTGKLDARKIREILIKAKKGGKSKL
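Biochemical qHTS of compounds, final roughly 60 µM downward over six points, against 10 nM purified firefly luciferase using Km concentrations of substrates (10 uM D-luciferin, 10 uM ATP) in Tris acetate pH 7.5 buffer; luminescence output.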
SMN2 splice up: increases expression of the SMN2 splice variant | AID 1458 | actives 2.8% (n = 210,000) | Potency, µM (top dose mostly 46.1 µM), hits mostly activators | HEK293 SMN2-luciferase splicing reporter, luminescence, 30-36 h; also: nearly all actives have a fitted effect of over 55% in size
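qHTS luciferase splicing reporter: luminescence rises when SMN2 exon 7 is included in transfected HEK293 cells. Compound exposure lasted 30-36 h at 37C, with 4.5 mM final sodium butyrate as control, followed by a ONE-Glo read.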
Luc counter: Kinase-Glo luciferase inhibition (counter-screen); Q27757; Kinase-Glo luciferase, ATP luminescence, 8 min; Potency, µM (doses to about 38.3 µM), actives largely listed as inhibitors; actives 0.28% (n = 200,000); also: nearly all actives have a fitted effect of over 60% in size
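Substrate mix (final 50 mM imidazole pH 7.2, 50 mM KCl, 7 mM MgCl2, 10 uM ATP, 0.01% Tween 20, 0.05% BSA) plus pin-tool compound, then Kinase-Glo detection mix; 8 min ambient, luminescence read.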
Each line names hits and unclear results; the compound was inactive in the other large screens. Shown are actives, neighbours in structure and some others; about 7.3% of the full set was active somewhere. Calls follow the shape of the dose curve; as a rule, active = well fitted curve in the direction sought with a large enough effect; inconclusive = small, poorly fitted or top-dose-only effect, or another doubt; inactive = no such curve, though single readings can be large; an effect the other way counts as inactive or inconclusive.

CC(C)NC(=O)CCCOc1ccc(Cl)cc1Cl	ELG1 genotoxic inconclusive, FLuc counter inconclusive
O=C(CN1C(=O)S/C(=C/c2ccc(N3CCOCC3)cc2)C1=O)N1CCOCC1	ELG1 genotoxic inconclusive, FLuc counter 3.01µM, SMN2 splice up inconclusive
CCS(=O)(=O)Nc1ccc(C2=NN(C(=S)Nc3ccccc3)C(c3ccco3)C2)cc1 (stereo unspecified)	FLuc counter inconclusive, SMN2 splice up inconclusive
COc1ccc(S(=O)(=O)N2CCCCCC2)cc1C(=O)N1CCCCC1	ELG1 genotoxic inconclusive, FLuc counter 16.9µM (no result: SMN2 splice up, Luc counter)
O=[N+]([O-])c1ccc(/C=N/Nc2ccc3ccccc3c2)o1	Rab9 prom act inconclusive, NPC1 prom act inconclusive, FLuc counter 10.7µM
CC(=O)Nc1ccc(/C=C2/Sc3ccccc3C2=O)cc1	ELG1 genotoxic inconclusive, FLuc counter 0.757µM
NC(N)=N/N=C/c1ccc(OCc2ccccc2)cc1	FLuc counter inconclusive (no result: SMN2 splice up, Luc counter)
Clc1ccc2nc(N3CCCCC3)sc2c1	Rab9 prom act 2.51µM, NPC1 prom act 1.41µM, ELG1 genotoxic inconclusive, FLuc counter 2.69µM, SMN2 splice up 11.2µM
COc1ccccc1-c1nc(-c2cccc(C)c2)no1	Rab9 prom act 0.11µM, NPC1 prom act 0.32µM, ELG1 genotoxic 1.2µM, FLuc counter 1.2µM, SMN2 splice up 4.5µM, Luc counter inconclusive
O=C(NCc1ccccc1Cl)C1CC(=O)N(Cc2ccccc2)C1 (stereo unspecified)	none
O=S1(=O)CCN(OCc2ccc(F)cc2Cl)CC1	none
CN1C(=O)/C(=C/c2ccc3c(c2)OCO3)N=C1c1ccccc1	FLuc counter 4.78µM
Cc1ccc(OCC(=O)NCc2ccccn2)c(Br)c1	Rab9 prom act inconclusive, NPC1 prom act inconclusive, ELG1 genotoxic inconclusive, FLuc counter 16.9µM
CCCCNC(=O)N1CCC(CCC(=O)N(C)Cc2ccccc2)CC1	none (no result: SMN2 splice up, Luc counter)
CCN(CC)S(=O)(=O)c1cccc(C(=O)N/N=C/c2c(C)nn(-c3ccccc3)c2Cl)c1	none
CC(=O)N1c2c(cc(Br)cc2S(=O)(=O)Nc2ccccc2C)CC1C (stereo unspecified)	none (no result: Rab9 prom act, NPC1 prom act, ELG1 genotoxic, Luc counter)
Cn1c(CO)cnc1SCc1ccc(Cl)cc1	Rab9 prom act inconclusive, NPC1 prom act 3.55µM
CCN(C(=O)CSc1nnc(C2CC2)n1-c1ccccc1)C1CCS(=O)(=O)C1 (stereo unspecified)	none (no result: FLuc counter, SMN2 splice up, Luc counter)
CNC(=S)Nc1cccc(-c2cnc3ccccc3n2)c1	Rab9 prom act inconclusive, NPC1 prom act inconclusive, ELG1 genotoxic inconclusive, FLuc counter 16.9µM (no result: SMN2 splice up, Luc counter)
CCc1ccccc1NC(=O)c1cc2sccc2n1C	Rab9 prom act inconclusive, FLuc counter inconclusive
O=C(Oc1ccc2c(c1)OCO2)c1cc2c(s1)CCC2	FLuc counter 3.79µM
Cc1n[nH]c(=S)n1/N=C/c1ccc(OCc2ccc(Cl)cc2)cc1	FLuc counter 19µM
Cn1c(=O)c(/C=C/c2ccccc2)nc2ccccc21	Rab9 prom act 3.5µM, NPC1 prom act inconclusive, ELG1 genotoxic inconclusive, FLuc counter 2.7µM, SMN2 splice up 11µM
COc1ccc(/C=N\NC(=O)COc2ccccc2Cl)cc1Cn1nc(C)cc1C	none
N/C(=N\OC(=O)c1cccc(Cn2cc(C(F)(F)F)ccc2=O)c1)c1ccccc1	FLuc counter inconclusive (no result: SMN2 splice up, Luc counter)
O=C(N/N=C\c1ccc(Cl)s1)C1COc2ccccc2O1 (stereo unspecified)	none (no result: SMN2 splice up, Luc counter)
O=C(c1cc(-c2ccccc2)nc2ccccc12)N1CCN(C2CCS(=O)(=O)C2)CC1 (stereo unspecified)	FLuc counter 26.9µM (no result: SMN2 splice up, Luc counter)
O=C1/C(=C\c2cccnc2)Sc2ccccc21	ELG1 genotoxic inconclusive, FLuc counter 6.75µM
Oc1cncc(-c2cccnc2)c1	none (no result: SMN2 splice up, Luc counter)
Cc1nnc(SCC(=O)Nc2ccc(S(=O)(=O)N3CCCCC3)cc2)s1	none
CNC(=S)N/N=C(\C)c1ccc(Cl)s1	none
O=C(c1cc(-c2cccc(Cl)c2)on1)N1CCc2ccccc2C1	none (no result: SMN2 splice up, Luc counter)
CCCOc1ccc(/C=C2\SC(=S)N(CC3CCCO3)C2=O)cc1 (stereo unspecified)	FLuc counter 9.53µM
O=C(CSc1nnc2[nH]c(=O)cc(-c3ccccc3)n12)Nc1cc(C(F)(F)F)ccc1Cl	FLuc counter 0.21µM (no result: Rab9 prom act, NPC1 prom act, ELG1 genotoxic, SMN2 splice up, Luc counter)
O=C(c1cc(-c2ccccc2)nc2ccccc12)N1CCOCC1	FLuc counter inconclusive
O=C(Nc1cccc(F)c1)C1CCN(S(=O)(=O)c2cnc[nH]2)CC1	none (no result: SMN2 splice up, Luc counter)
CCCOc1ccc(C(=O)Nc2cccc(-c3nc4ccccc4[nH]3)c2)cc1	FLuc counter 4.8µM, SMN2 splice up inconclusive (no result: Rab9 prom act, NPC1 prom act, ELG1 genotoxic, Luc counter)
CCOc1ccccc1NC(=O)C(NCCc1ccc(OC)cc1)c1ccccc1 (stereo unspecified)	FLuc counter 27µM (no result: SMN2 splice up, Luc counter)
COC(=O)c1ccccc1NC(=O)Nc1ccc(C(=O)N2CCCC2)cc1	none
Cc1cc(C)c2nc(NC(=O)c3cc(C)on3)sc2c1	FLuc counter inconclusive
Cc1nn(-c2ccccc2)c(C)c1/C=N/NC(=O)CSc1nnc(SCc2ccc(Cl)cc2)s1	FLuc counter 9.53µM
Cc1cccc(NC(=O)c2ccc(N3CCCCC3)c([N+](=O)[O-])c2)n1	Rab9 prom act 2µM, NPC1 prom act 2.8µM, ELG1 genotoxic inconclusive, FLuc counter 4.8µM, SMN2 splice up 6.3µM
Cn1ncc([N+](=O)[O-])c1C(=O)Nc1ccc(-c2nc3ccccc3[nH]2)cc1	Rab9 prom act inconclusive, NPC1 prom act inconclusive, ELG1 genotoxic inconclusive, FLuc counter 21µM, SMN2 splice up inconclusive
O=C(c1cc(-c2ccc(Cl)c(Cl)c2)on1)N1CCN(c2ccccc2)CC1	FLuc counter inconclusive
O=C(O)Cc1ccc(NC(=O)c2ccc3c(c2)C(=O)N(CC2CCCO2)C3=O)cc1 (stereo unspecified)	none (no result: SMN2 splice up, Luc counter)
Cc1nc(N)sc1-c1csc(Nc2ccccn2)n1	Rab9 prom act 1.6µM, NPC1 prom act 2.2µM, ELG1 genotoxic inconclusive, FLuc counter 6.7µM, SMN2 splice up 8.9µM
O/N=C/c1cccc[n+]1CCCCCC[n+]1ccccc1/C=N/O	none (no result: SMN2 splice up, Luc counter)
Cc1ccc(NC(=O)CSc2nc(C)cc(C)c2C(=O)Nc2cccc(C)c2)cc1	none (no result: Rab9 prom act, NPC1 prom act, ELG1 genotoxic, SMN2 splice up, Luc counter)
Cc1nn(-c2ccccc2)c(Cl)c1/C=N/Nc1ccc(S(=O)(=O)Nc2ccccc2C(=O)O)cc1[N+](=O)[O-]	none
Cc1ccc(C2=Nc3ccc(Br)cc3C(c3ccncc3)=NN2)cc1	FLuc counter 27µM
O=C(Nc1ccccc1O)c1ccc([N+](=O)[O-])cc1	NPC1 prom act inconclusive (no result: SMN2 splice up, Luc counter)
COc1ccc(C(=O)c2ccc(OC)c(OC)c2)cc1OC	none
O=C(c1ccc(Cl)c([N+](=O)[O-])c1)N1CCCc2ccccc21	FLuc counter 19µM (no result: SMN2 splice up, Luc counter)
O=C(N/N=C/c1coc2ccccc2c1=O)c1ccccc1	FLuc counter 17µM
O=C(Cc1coc2ccc3ccccc3c12)N1CCN(c2ncccn2)CC1	none
CC(C)OP(=O)(OC(C)C)C(NC(=O)c1ccc(Br)cc1)c1ccccc1 (stereo unspecified)	none
